EP2 antag: blocks the human prostaglandin E2 receptor EP2; P43116; C6 glioma cells expressing human EP2, cAMP TR-FRET; cells stimulated with saturating PGE2; inhibition, % at 25 µM; 260,000 tested, 0.52% active;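 active = percent inhibition above 40 after rounding to a whole number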;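 note: rat C6 glioma host cells with rolipram phosphodiesterase inhibitor present; the protocol text gives 20 µM as final concentration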
Target sequence (P43116 whole entry, looked up): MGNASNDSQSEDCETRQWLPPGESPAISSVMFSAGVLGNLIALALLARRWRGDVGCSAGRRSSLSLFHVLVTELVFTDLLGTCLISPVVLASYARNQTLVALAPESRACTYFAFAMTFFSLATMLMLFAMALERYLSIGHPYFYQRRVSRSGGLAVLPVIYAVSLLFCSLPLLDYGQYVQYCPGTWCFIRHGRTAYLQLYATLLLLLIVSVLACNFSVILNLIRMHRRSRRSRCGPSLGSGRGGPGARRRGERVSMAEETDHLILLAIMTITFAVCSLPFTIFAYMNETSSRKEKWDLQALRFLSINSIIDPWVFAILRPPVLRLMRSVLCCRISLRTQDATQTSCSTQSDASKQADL
Efa HMGR inh: blocks class II HMG-CoA reductase of Enterococcus faecalis; purified E. faecalis HMGR, NADPH absorbance 340 nm kinetic; inhibition, % at 10 µM; 190,000 tested, 0.41% active;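 active = inhibition above a set limit, the median over all tested compounds plus 3 SD, cut at about 9.5% in these data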;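 note: enzyme runs in reverse so mevalonate oxidation gives rising NADPH absorbance; 0% = complete reaction with DMSO and 100% = background rate lacking mevalonate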
EP2 modulator: modulates human prostaglandin E2 receptor EP2 signaling; induction, % at 25 µM; EP2-expressing cells, cAMP HTRF FRET, PGE2 co-stimulation; P43116; AID 940; 260,000 tested, 0.83% active;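 active = compounds whose cAMP rise, as percent of the full-agonist control response, exceeds 60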;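 note: rat C6 glioma line stably carrying human EP2 under a CMV promoter; the protocol text gives 20 µM as final concentration; 100% = response of wells given 1 µM PGE2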
m-calpain inh: inhibitors of pig calpain II; 220,000 tested, 0.37% active; AID 1236; purified calpain II, fluorogenic peptide substrate, 30 min; inhibition, % at 16 µM;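 active = inhibition above about 50%, limit read from the data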
Furin inh: inhibitors of human furin | P09958 | purified furin, fluorogenic substrate cleavage | inhibition, % at 20 µM or 30 µM | 220,000 tested, 0.061% active | AID 463115; in the data active = inhibition above about 25%
* marks the source's active call; other numbers are inactive results; . = no result shown; ! = not active in a repeat. Most compounds without a hit are left out; they make up all but 1.9% or so of the library.

SMILES	EP2 antag	Efa HMGR inh	EP2 modulator	m-calpain inh	Furin inh
CCn1cc(C(=O)O)c(=O)c2cc(F)c(N3CCN(S(=O)(=O)c4ccc(Br)cc4)CC3)cc21	8	10*	7	-112	-18
CCc1c(C)nc(NC2CCN(S(=O)(=O)c3ccccc3C(F)(F)F)CC2)[nH]c1=O	.	.	-16	.	.
COCCCNC(=S)N(Cc1cccs1)Cc1cc2cc(C)ccc2[nH]c1=O	15	.	-19	.	.
Brc1ccc(-c2nc3ccccc3s2)s1	124*	-2	-46	-64	-15
N/C(=N\NC(=O)c1ccccc1)c1cc2ccccc2oc1=O	8	-1	-1	59*	-23
Cc1sc(NC(=O)CN(C(=O)c2cccs2)C2CCCCC2)c(C(N)=O)c1C	7	.	-9	.	.
COc1ccc2oc(=N)c(C(=O)Nc3c(C)cc(Br)cc3C)cc2c1	9	.	14	.	.
COC(=O)CC(NS(=O)(=O)c1cccs1)c1cccc2ccccc12 (stereo not drawn)	9	-5	27	60*	-20
O=C(NCCCc1ccccc1)c1ccncc1	5	-4	-10	-29	-15
COc1cc(C(=O)Nc2nc(-c3cccs3)cs2)cc(OC)c1OC	87*	0	-30	21	-23
Nc1nc2c(s1)CCc1c-2cnn1-c1ccccc1	40*	3	-23	-55	-10
CCOC(=O)N1CCC(n2c(SCC(=O)N3CCCC3)nc3ccccc3c2=O)CC1	4	-1	12	-32	-22
CCN(CC)CCCNC(=S)N(CCN(C)C)Cc1cc2cc(C)cc(C)c2[nH]c1=O	17	.	-13	.	.
CC(C)NCC(O)c1ccc(O)c(O)c1 (stereo not drawn)	12	.	76*	.	.
C[C@H]1[C@H](C)CC[C@@]2(C(=O)O)CC[C@@]3(C)C(=CC[C@H]4[C@]5(C)C[C@H](O)[C@@H](O)[C@@](C)(CO)[C@H]5[C@H](O)C[C@@]43C)[C@H]12	43*	.	31	.	.
COc1cccc(C2NC(=O)NC(O)(C(F)(F)F)C2C(=O)c2cccnc2)c1OC (stereo not drawn)	8	19*	11	0	-12
CCCc1ncc(CN2CCN(C3CCCCC3)C(=O)C2)cn1	6	.	-22	.	.
CCc1cc(C(=O)OC)c(NC(=O)C2CC(=O)NN2Cc2ccccc2)s1 (stereo not drawn)	7	-4	63*	15	-24
O=C(O)CSc1cc(NS(=O)(=O)c2cccc([N+](=O)[O-])c2)c2ccccc2c1O	13	.	-36	40	-2
COc1ccc(-c2nc3ccccc3n2C)cc1	11	.	-22	.	.
CCCc1ccc(Oc2cn[nH]c2-c2ccc(O)c(C)c2O)cc1	53*	1	-17	53*	-17
COC(=O)c1ccccc1NC(=O)CSc1nnnn1C1CCCCC1	13	-1	35	-5	18
O=C(Cn1nc(-c2ccc3c(c2)OCCO3)ccc1=O)Nc1cccc(NC(=O)c2ccccn2)c1	3	-6	-81	62*	-20
CSc1ncccc1C(=O)Nc1ccc(OC(F)(F)F)cc1	5	-8	-29	14	-15
CCOC(=O)C1=C(C)N(C)C(c2ccccc2)(C(F)(F)F)NC1=O (stereo not drawn)	43*	.	-18	.	.
SMILES	EP2 antag	Efa HMGR inh	EP2 modulator	m-calpain inh	Furin inh
N#CC1=C(N)Oc2c(c(=O)[nH]c3ccccc23)C1c1cccc(Cl)c1Cl (stereo not drawn)	11	.	-34	.	.
CCc1ccc(S(=O)(=O)Nc2cc(SCC(=O)O)c(O)c3ccccc23)cc1	10	10*	-19	0	-25
Brc1c(NC2=NCCN2)ccc2nccnc12	17	18*	20	1	-12
CCC(=O)Nc1ccc(Cl)c(NC(=S)NC(=O)c2ccco2)c1	2	-3	-24	6	-34
Cc1cccc(C(C(=O)NC2CCCCC2)N(C(=O)c2csnn2)C2CCCC2)c1 (stereo not drawn)	17	.	6	.	.
NC1=NC(=O)S/C1=C\c1ccc(F)cc1	12	24*	-25	-16	-26
Cc1cc(C)nc(N2CCC(C(=O)Nc3ccc(C)c(C)c3)CC2)n1	7	.	-3	.	.
CCN1CCN(C2CCNCC2)CC1	10	.	-8	.	.
CC(C)(C)OC(=O)[C@H]([C@@H]1N[C@@H](C(=O)O)C(C)(C)S1)N1C(=O)c2ccccc2C1=O	42*	.	16	.	.
CCO[P@]1(=O)OC[C@@H]2O[C@H](n3cnc4c(N)ncnc43)[C@H](O)[C@H]2O1	4	.	101*	.	.
COc1cccc(OCc2nnc(SCC(=O)N3c4ccccc4Sc4ccccc43)n2C)c1	9	.	9	.	.
Cc1ccc2nc(C3CCN(C(=O)Cc4ccccc4)CC3)[nH]c2c1	7	.	-17	.	.
Cn1nnnc1SCC(=O)Nc1cccc(S(=O)(=O)N2CCCC2)c1	8	2	8	-25	-9
CCC(=O)Nc1sc(C(=O)NC2CCCCC2)c(C)c1C(=O)OC	13	.	-2	.	.
CCOC(=O)c1nnn(-c2nonc2-n2cccc2)c1CN1CCCCC1	11	-2	63*	4	-13
CCC(c1nnnn1C(C)(C)CC)N(Cc1ccco1)Cc1cc2cc(C)ccc2[nH]c1=O (stereo not drawn)	7	.	90*	.	.
O=C(Nc1ccc(N2CCCC2)c(Cl)c1)c1ccc2c(c1)OCCO2	31	9.6*	-35	10	-24
S=c1[nH]nc(-c2cccc(Br)c2)o1	53*	-2	28	4	-15
O=C1C=CC(=O)N1c1cccc(-c2ccccc2)c1	114*	.	-61	12	-2
CC(NC(=O)Nc1ccccc1)C(c1ccccc1)N1CCOCC1 (stereo not drawn)	5	2	-7	-5	-9
CC(C)NC(=O)c1ccc(Cl)c(S(=O)(=O)N2CCOCC2)c1	7	.	-5	.	.
N#[N+]c1ccc(Nc2ccccc2)cc1	43*	.	28	.	.
COCc1cc(/C=N\NC(=O)COc2ccccc2)ccc1OC	3	-6	-29	30	-6
O=C(CCn1c(=O)oc2ccccc21)NCc1cccs1	13	13*	17	-13	-12
CCCCCCCCCCCC1=C(O)C(=O)C=C(O)C1=O	65*!	.	-15	.	.
SMILES	EP2 antag	Efa HMGR inh	EP2 modulator	m-calpain inh	Furin inh
Cc1ccnc(NS(=O)(=O)c2ccc(NC(=O)/C=C/c3cccs3)cc2)n1	5	1	-2	28	5
CCSc1nc(-c2cccs2)nc2ccccc12	5	7	64*	5	-22
CCn1cc(CC(=O)N(C)CCCN2CCN(C)CC2)c2ccccc21	4	.	5	.	.
COC(=O)c1ccccc1OCCOCCOc1cccc2cccnc12	4	3	-9	9	-12
CCCCCOc1ccc(CSC(=N)N)cc1[N+](=O)[O-]	46*	-6	-28	29	-10
Cc1cc2ccccc2n2c(=O)n(CC(=O)Nc3ccc4c(c3)OC(C)(C)O4)nc12	8	.	-15	.	.
CCOC(=O)C(C)n1ncc2c3sc(C)cc3n(Cc3ccc(F)cc3)c2c1=O (stereo not drawn)	.	.	65*	.	.

Screens deposited in PubChem by several laboratories.
